40 compounds from PubChem BioAssay (NCI) can be followed below.

This is part of a sample that, as a whole, favours compounds with a hit. Of some 83,000 tested, about 20% had one in any assay.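 The test compound was applied at a single concentration to cells in 96-well plates for 48 hours, and percent growth was recorded.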 The source made the active and inactive calls.

This assay has as its system HOP-92 NSCLC. Put plainly: NCI-60 one-dose screen, 48 h (100 = growth as untreated, 0 = no growth, -100 = all killed). Conditions: 10 µM. On the procedure:
Growth inhibition of the HOP-92 human Non-Small Cell Lung tumor cell line is measured as a screen for anti-cancer activity. Cells are grown in 96 well plates and exposed to the test compound for 48 hours. Compounds are tested at a single concentration, which is 10^-5 M for most compounds. The reported endpoint is percent growth (GI% or GIPRCNT), where numbers from 0 - 100% represent growth inhibition, and numbers from -100% - 0 represent cell death. For example, a value of 40 represents 60% growth inhibition. A value of 0 means no net growth occurred over the course of the experiment. A value of -40 indicates 40% of cells at the beginning of the experiment died by the end of the experiment. A value of -100 means all cells are dead at the end of the experiment.
NCI-60 Human Tumor Cell Lines Screen was performed using the standard one-dose NCI protocol, which is described in more detail at https://dtp.cancer.gov/discovery_development/nci-60/default.htm.
Compounds with GIPRCNT values below 10 were considered active. Activity score was based on GIPRCNT using the following formula: […]
Score is 0 for GIPRCNT values of 100 or above, 50 for GIPRCNT values of 0, and 100 for GIPRCNT values of -100.
In the case of `COC1OC(COS(=O)OC)C(O)C(O)C1OS(=O)OC` (stereo not given), the growth was 108% (inactive).
Take `COc1ccc(C(c2ccc(OCCN(C)C)cc2)c2cc3ccccc3c3ccccc23)cc1` (stereo not given): the growth is 63.6% (inactive).
Then `Oc1cccc(-c2nc3sccn3c2-c2ccncn2)c1`, with 82.6% (inactive); and `O=C1CSC(=S)N1/N=C/c1ccc(Cl)s1`, with 110% (inactive).
Turning to `COc1ccc(-c2csc(NC(=O)c3ccc(Cc4n[nH]c(=O)c5cccnc45)cc3)n2)cc1`, the growth was 75.3% (inactive).
Then `CCOC(=O)c1cc(C(=O)c2cc(OC)cc(OC)c2)n2nc(C)ccc12`, with 13.9% (inactive); and `CCn1c(CSc2nc3ccccc3c(=O)n2CCc2ccccc2)n[nH]c1=S`, with 85.9% (inactive).
Then `S=c1cnc2ccccc2[nH]1`, with 79.4% (inactive).
Then `COc1cc(C2C(C#N)=C(N)Oc3cc(O)ccc32)cc(OC)c1OC` (stereo not given), with 49.7% (inactive).
Take `COc1cccc(N=Nc2cccc(OC)c2)c1`: the growth was 84% (inactive).
Then `O=C(CCCSc1nc(-c2ccccc2)cc(-c2ccc(Cl)cc2)n1)NO`, with 32.9% (inactive).
Then `COc1ccc(CCN2CCC(Nc3nc4ccccc4n3Cc3ccc(F)cc3)CC2)cc1`, with -20.1% (active); and `CCCCc1oc2ccccc2c1C(=O)c1cc(I)c(OCCN(CC)CC)c(I)c1`, with -68.7% (active); and `O=C(N/N=C/c1ccc(Cl)cc1)c1ccc(Cc2n[nH]c(=O)c3cccnc23)cc1`, with 95.2% (inactive).
Then `C=CCn1c(SCC(=O)Nc2ccc(C(=O)/C=C/c3cc(OC)c(OC)c(OC)c3)cc2)nnc1-c1cc(-c2ccc(Cl)cc2)nc2ccccc12`, with 83% (inactive).
Regarding `Cc1ccc(C)c(COc2cc(NC(=O)c3ccc4c(c3)OCO4)ccc2N(C)S(C)(=O)=O)c1`, the growth was 23.1% (inactive).
Then `COc1cc(-c2nn(-c3cccc(NC(=O)CCNc4ccc(N5CCOCC5)cc4)c3)cc2-c2ccncc2)ccc1Cl`, with -6.34% (active); and `CCN(CC)CCNc1ccc(C)c2sc3cc(Cl)ccc3c(=O)c12`, with 22% (inactive); and `CNC(=O)c1cn(C2CC2)c2cc(N3CCN(C(=O)c4cc(OC)c(OC)c(OC)c4)CC3)c(F)cc2c1=O`, with 92.3% (inactive).
`CC(C)C[C@H](NC(=O)Cn1cccc(CNC(=O)c2ccccc2)c1=O)B(O)O`: the growth was -11.3% (active).
Then `Cc1n[nH]c(C)c1N=Nc1cccc2c1C(=O)c1ccccc1C2=O`, with 92.6% (inactive); and `C#C[C@]1(O)CCC2C3CCc4cc(OC5CCCC5)ccc4C3CC[C@@]21C` (stereo not given in full), with 99.6% (inactive); and `O=C1NC(=O)c2c(CCCSc3nc4ccccc4c(=O)n3CCc3ccccc3)cccc21`, with 94.5% (inactive).
Then `CCOC(=O)c1cc(C(=O)c2cc(OC)c(OC)c(OC)c2)n2ncc3ccccc3c12`, with 81.6% (inactive).
In the case of `Cc1c[nH]c(=O)n(Cc2nnc(CCC(=O)c3nc4ccccc4[nH]3)o2)c1=O`, the growth is 53.2% (inactive).
Regarding `Nc1nc(Cn2c(-c3nonc3N)nc3ccccc32)nc(N2CCCCC2)n1`, the growth is 82.3% (inactive).
Then `CCN(CC)CCOc1cccc2c1C(=O)c1ccccc1C2=O`, with 71.2% (inactive); and `Cc1cc(CC(C)CC(C)(C)C)n(O)c(=O)c1` (stereo not given) (tested in a mixture with another compound), with 73.6% (inactive); and `COc1cc2cc(Oc3ccc(NC(=O)c4cc(C(F)(F)F)cc(C(F)(F)F)c4)cc3)c(C)nc2cc1OC`, with -6.21% (active).
Then `CN1C(=O)C2(Nc3cc(Cl)ccc3S2)c2cc(Cl)ccc21` (stereo not given), with 71.7% (inactive); and `COc1cc2cc(Oc3ccc(NC(=O)Nc4ccc(Cl)c(Cl)c4)cc3)c(C)nc2cc1OC`, with -9.31% (active).
As to `CCOC(=O)/C(=C(\C)N)C1CC(=O)NC1=O` (stereo not given), the growth was 112% (inactive).
Then `CC(=O)Oc1cc(OC(C)=O)c2ccccc2c1OC(C)=O`, with 107% (inactive).
Then `C[C@]12CCC3c4ccc(O)cc4C[C@@H](CCCCCCCCCS(=O)CCCC(F)(F)C(F)(F)F)C3C1CC[C@@H]2O` (stereo not given in full), with 78% (inactive); and `COc1ccc(-c2cc(-c3ccc(OC)c(OC)c3)nc(SCCCC(=O)NO)n2)cc1`, with -28.6% (active).
Then `COc1cccc(CNc2cccc3cn[nH]c23)c1O`, with 72.3% (inactive).
Consider `Cc1[nH]c2ccccc2c1/C=N/Nc1ncnc2sc3c(c12)CCN(CC(=O)OC(C)(C)C)C3`, for which the growth is 61.2% (inactive).
For the compound `COC(=O)C1OC1c1cc([N+](=O)[O-])ccc1OC` (stereo not given), the growth is 106% (inactive).
Then `COc1cc(C(=O)N2CCN(c3cc4c(cc3F)c(=O)c(C(=O)NO)cn4C3CC3)CC2)cc(OC)c1OC`, with 99.1% (inactive).
Then `CN(C)CCOc1cccc(-c2nc3sccn3c2-c2ccnc(S(C)(=O)=O)n2)c1`, with 53.7% (inactive).
